Inconclusive results are not listed. Entries that show only a call come without a potency. A number with no mark means an inactive call. The source made the active and inactive calls. Calls come from the whole dose curve; as a rule, active = well fitted curve in the direction sought with a large enough effect; inconclusive = small, poorly fitted or top-dose-only effect, or another doubt; inactive = no such curve, though single readings can be large; an effect the other way counts as inactive or inconclusive. Square brackets hold non-standard residues; d marks the D form. Peptide text beside a SMILES is read from it. Hyp = O=C(O)[CH]1C[CH](O)CN1; Phe(ol) = N[CH](CO)Cc1ccccc1; Iva = CC[C](C)(N)C(=O)O; Aib = CC(C)(N)C(=O)O
Legend:
[1] = target: Cellular tumor antigen p53 (Homo sapiens) (UniProt P04637); assay: Primary qHTS for small molecule compounds that upregulate eGFP-tagged delta133p53alpha (in N-terminal) cells. (AID 2060322); conditions: NCI-H358 eGFP-delta133p53alpha fluorescence, 24 h; activation: stronger effect = higher value; note: nearly all actives have a fitted effect of over 75% in size; note: potency is the fitted concentration of half-maximal effect; for activation: series mostly up to about 56 µM
Cellular tumor antigen p53 (Homo sapiens), sequence (P04637 whole entry, looked up): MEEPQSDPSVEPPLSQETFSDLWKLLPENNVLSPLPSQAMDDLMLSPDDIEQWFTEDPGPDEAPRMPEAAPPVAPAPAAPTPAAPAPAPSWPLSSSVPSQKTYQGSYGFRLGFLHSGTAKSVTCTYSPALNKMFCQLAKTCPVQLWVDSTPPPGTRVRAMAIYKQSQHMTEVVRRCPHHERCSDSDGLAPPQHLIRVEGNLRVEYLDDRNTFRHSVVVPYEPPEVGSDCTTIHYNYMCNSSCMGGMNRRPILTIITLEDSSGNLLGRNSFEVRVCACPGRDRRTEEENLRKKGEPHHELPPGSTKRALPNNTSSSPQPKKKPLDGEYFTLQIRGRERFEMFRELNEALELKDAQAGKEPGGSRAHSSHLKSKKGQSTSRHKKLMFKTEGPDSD
How it was run: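 NCI-H358 cells pre-induced 24 h with 10 ng/ml doxycycline to express N-terminal eGFP-delta133p53alpha, then dosed 24 h at 37C without doxycycline; fixed, Hoechst-stained, GFP intensity by laser scanning cytometry, normalized to DMSO (0%) and 57.5 uM 5-azacytidine (100%).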

[2] = target: Aldehyde dehydrogenase, mitochondrial (Homo sapiens) (UniProt P05091); assay: qHTS for Inhibitors of the Aldehyde Dehydrogenase Family (ALDH2) Primary screen (AID 2061308); note: nearly all actives have a fitted effect of over 55% in size
[3] = target: Retinaldehyde dehydrogenase 3 (Homo sapiens) (UniProt P47895); assay: qHTS for Inhibitors of the Aldehyde Dehydrogenase Family (ALDH1A3) Primary screen (AID 2061315)

SMILES	activation [1]	Potency [2]	Potency [3]	activity change, negative = inhibition [2]	activity change, negative = inhibition [3]	Potency [1]
COC(=O)Cn1nc(-c2cccc(OC)c2)c2ccccc21	-1.67%	inactive	inactive			
CC(=O)OC(C)(C)/C=C/C(=O)[C@](C)(O)C1[C@H](O)C[C@@]2(C)[C@@H]3CC=C4[C@@H](C[C@H](O[C@@H]5O[C@H](CO)[C@@H](O)[C@H](O)[C@H]5O)C(=O)C4(C)C)[C@]3(C)C(=O)C[C@]12C (stereo partly drawn)	-10.7%	inactive	inactive			
C=C1C(=O)O[C@@H]2C[C@H](C)[C@@]3(O)C=C(C(C)=O)[C@]4(CC3C[C@H]12)C(=O)O[C@H]1C[C@@H](C)C(CCC(C)=O)=CC[C@H]14 (stereo partly drawn)	4.46%	inactive	inactive			
C=C(CO)C(=O)O[C@H]1C[C@@]23O[C@@H]2CC/C(=C/[C@H]2OC(=O)C(=C)[C@H]12)CO[C@H]3O	26.8%	inactive	inactive			
CC1(C)CC[C@]2(C(=O)O[C@@H]3O[C@H](CO[C@@H]4O[C@H](CO)[C@@H](O)[C@H](O)[C@H]4O[C@@H]4O[C@H](CO)[C@@H](O)[C@H](O)[C@H]4O)[C@@H](O)[C@H](O[C@@H]4O[C@H](CO)[C@@H](O)[C@H](O)[C@H]4O)[C@H]3O)CC[C@]3(C)C(=CCC4[C@@]5(C)CC[C@@H](O)[C@@](C)(C(=O)O[C@@H]6O[C@H](CO)[C@@H](O)[C@H](O)[C@H]6O)C5CC[C@]43C)[C@@H]2C1 (stereo partly drawn)	-7.63%			5.56% [at 11.2 µM]	9.33% [at 11.2 µM]	
CC(CCC1C(C(=O)O)=CC(=O)CC1(C)C)O[C@@H]1O[C@H](CO)[C@@H](O)[C@H](O)[C@H]1O (stereo partly drawn)	-11.5%	inactive	inactive			
C[C@@H]1O[C@@H](O[C@H]2[C@H](O)[C@@H](O)[C@H](O[C@H]3[C@H](O[C@H]4CC[C@@]5(C)C(=CC[C@@H]6C5CC[C@]5(C)[C@@H]7[C@H](C[C@@H]65)O[C@]5(CC[C@@](C)(CO[C@@H]6O[C@H](CO)[C@@H](O)[C@H](O)[C@H]6O)O5)[C@H]7C)C4)O[C@H](CO)[C@@H](O)[C@@H]3O)O[C@@H]2CO)[C@H](O)[C@H](O)[C@H]1O (stereo partly drawn)		inactive	inactive			3.6 µM (active)
CC1CCC2(C(=O)OC3OC(CO)C(O)C(O)C3O)CCC3(C(=O)O)C(=CCC4C5(C)CCC(OC6OC(C)C(O)C(O)C6O)C(C)(C)C5CCC43C)C2C1C (stereo not drawn)	-10.7%	inactive	inactive			
C=CC1C(O[C@@H]2O[C@H](CO)[C@@H](O)[C@H](O)[C@H]2O)OC=C(C(=O)OC)C1Cc1nccc2c1[nH]c1ccccc12 (stereo partly drawn)	19.6%	inactive	inactive			
CC(CCC1(O)OC2CC3C4CCC5CC(O[C@@H]6O[C@H](CO)[C@@H](O)[C@H](O)[C@H]6O[C@@H]6O[C@@H](C)[C@H](O)[C@@H](O)[C@H]6O)C(O)CC5(C)C4CCC3(C)C2C1C)CO[C@@H]1O[C@H](CO)[C@@H](O)[C@H](O)[C@H]1O (stereo partly drawn)	9.82%	inactive	inactive			
CC(C)=C1C[C@@]2(C)C(=CC1=O)CC[C@@H](OC(=O)/C(C)=C/CO)[C@@H]2C	5.34%	inactive	inactive			
C[C@@H]1O[C@@H](O[C@H]2[C@H](O)[C@@H](O)[C@H](OC[C@H]3O[C@@H](OC(=O)[C@]45CCC(C)(C)C[C@H]4C4=CCC6[C@@]7(C)C[C@@H](O)[C@H](O)[C@@](C)(CO)C7[C@H](O)C[C@@]6(C)[C@]4(C)CC5)[C@H](O)[C@@H](O)[C@@H]3O)O[C@@H]2CO)[C@H](O)[C@H](O)[C@H]1O (stereo partly drawn)	16%	inactive	inactive			
CC(C)(O)C1CC=C(C(=O)OC[C@H]2O[C@@H](OC(=O)C3=CCC(C(C)(C)O)CC3)[C@H](O)[C@@H](O)[C@@H]2O)CC1 (stereo partly drawn)	-8.4%	inactive	inactive			
C[C@@H]1O[C@@H](O[C@H]2[C@H](O[C@H]3[C@H](O[C@H]4CC[C@@]5(C)C(CC[C@]6(C)C5CC=C5[C@@H]7CC(C)(C)CC[C@]7(C(=O)O[C@@H]7O[C@H](CO)[C@@H](O[C@@H]8O[C@@H](C)[C@H](O)[C@@H](O)[C@H]8O)[C@H](O)[C@H]7O)CC[C@]56C)C4(C)C)OC[C@H](O)[C@@H]3O)O[C@H](CO)[C@@H](O)[C@@H]2O)[C@H](O)[C@H](O)[C@H]1O (stereo partly drawn)	7.14%			3.25% [at 11.2 µM]	-3.58% [at 11.2 µM]	
CC1=CC2/C=C(\C)CC[C@@H](O)[C@@H](O)[C@@H]3O[C@@H]3C(=O)[C@]23C(=O)N[C@@H](CC(C)C)[C@@H]3[C@@H]1C (stereo partly drawn)	0%	inactive	inactive			
Cc1ccccc1-n1c([C@H](C)Nc2nc(N)nc3nc[nH]c23)nc2cccc(C)c2c1=O	-15.2%	inactive	inactive			
CC[C@H](C)[C@H](NC(=O)[C@H](Cc1ccc(O)cc1)NC(=O)[C@@H](N)C(C)C)C(=O)N[C@@H](Cc1cnc[nH]1)C(=O)N1CCC[C@H]1C(=O)N[C@@H](Cc1ccccc1)C(=O)O	0.333%			0.0903% [at 5.59 µM]	1.7% [at 5.59 µM]	
O=C(NOC[C@H](O)CO)c1ccc(F)c(F)c1Nc1ccc(I)cc1F	8.59%	inactive	inactive			

SMILES	activation [1]	Potency [2]	Potency [3]	activity change, negative = inhibition [2]	activity change, negative = inhibition [3]	Potency [1]
CC(=O)O[C@@H]1[C@@H](O)[C@H](C)O[C@@H](O[C@H]2[C@@H]3C=CO[C@@H](O[C@@H]4O[C@H](CO)[C@@H](O)[C@H](O)[C@H]4O)[C@@H]3[C@@]3(CO)O[C@@H]23)[C@@H]1OC(=O)/C=C/c1ccccc1	4.58%	inactive	inactive			
CC1=C(CO)C2(C)CCCC(C)(C)C2C(O)C1O (stereo not drawn)	11.6%	inactive	inactive			
COC(=O)c1ccnc(-c2cc(C(=O)Nc3ccc(C4(N)CC4)cc3)ccn2)c1	1.67%	inactive	inactive			
CC(=O)O[C@H]1[C@@H](O)[C@H](O[C@H]2[C@@H]3C=CO[C@@H](O[C@H]4O[C@@H](CO)[C@H](O)[C@@H](O)[C@@H]4O)[C@@H]3[C@@]3(CO)O[C@@H]23)O[C@@H](C)[C@@H]1OC(=O)/C=C/c1ccccc1	-17.9%	inactive	inactive			
CCC(C)(NC(=O)C(CCC(N)=O)NC(=O)C1CC(O)CN1C(=O)C(C)(C)NC(=O)C(C)(C)NC(=O)C(CC(C)C)NC(=O)CNC(=O)C(NC(=O)C(C)(C)NC(=O)C(C)(C)NC(=O)C(C)(C)NC(=O)C(Cc1ccccc1)NC(C)=O)C(C)C)C(=O)N1CC(O)CC1C(=O)NC(C)(C)C(=O)NC(CO)Cc1ccccc1 (stereo not drawn) (Ac-F[Aib][Aib][Aib]VGL[Aib][Aib][Hyp]Q[Iva][Hyp][Aib][Phe(ol)]; configuration not given here)	23.7%			-9.83% [at 11.2 µM]	11.2% [at 11.2 µM]	
O=C(OC[C@H]1O[C@H](O[C@H]2CO[C@H](CO)[C@@H](O)[C@@H]2O)[C@H](O)[C@@H](O)[C@H]1O)c1ccccc1	-4.58%	inactive	inactive			
C/C=C1\[C@H](O[C@@H]2O[C@H](CO)[C@@H](O)[C@H](O)[C@H]2O)OC=C(C(=O)OC)[C@H]1CC(=O)O	3.82%	inactive	inactive			
C[C@]12CCC[C@](C)(C(=O)O)C1CCC13C=C(CO)C(CCC12)C3 (stereo partly drawn)	-24.4%	inactive	inactive			
C[C@@H]1CCC2C(C)(C)[C@H](O)CC[C@]2(C)[C@@]12Cc1c(O)cc3c(c1O2)CN(CCO)C3=O (stereo partly drawn)	11.5%	inactive	inactive			
O=C(c1ccc(F)cc1)N1CCCC(c2nc(-c3ccc(F)cc3)no2)C1 (stereo not drawn)	-1.91%	inactive	inactive			
C[C@]1(CO)CN(c2cc(C(=O)Nc3ccc4c(c3)-c3c(c(C(N)=O)nn3-c3ccc(F)cc3)CC4)c(Cl)cn2)C[C@@]1(C)CO	21.4%	inactive	inactive			
C[C@@H]1O[C@@H](O[C@H]2[C@H](O)[C@@H](O)[C@H](OC[C@H]3O[C@@H](OC(=O)[C@]45CCC(C)(C)C[C@H]4C4=CCC6[C@@]7(C)C[C@H](O)[C@H](O[C@@H]8O[C@H](CO)[C@@H](O)[C@H](O)[C@H]8O)[C@@](C)(C(=O)O)C7CC[C@@]6(C)[C@]4(C)CC5)[C@H](O[C@@H]4O[C@H](CO)[C@@H](O)[C@H](O)[C@H]4O)[C@@H](O)[C@@H]3O)O[C@@H]2CO)[C@H](O)[C@H](O)[C@H]1O (stereo partly drawn)	18.8%			8.16% [at 11.2 µM]	-4.1% [at 11.2 µM]	
CCOP(=O)(Cc1ccc(C(=O)Nc2ccc(Br)cc2C#N)cc1)OCC	2.33%	inactive	inactive			
CC(C)=CCC/C(C)=C/CO[C@@H]1O[C@H](CO[C@@H]2OC[C@](O)(CO)[C@H]2O)[C@@H](O)[C@H](O)[C@H]1O	2.29%	inactive	inactive			
COc1cc(-c2cc(-c3cccc(O)c3)cnc2N)cc(OC)c1OC		inactive	inactive			16.9 µM (active)
CC(=O)C1CCC(=O)N1Cc1ccccc1 (stereo not drawn)	-13.7%	inactive	inactive			
CC(=O)N[C@@H](C(=O)O[C@H]1CCC(C)(C)[C@@H]2CCC3=C(COC3=O)[C@@]12C)C(C)C	-12.2%	inactive	inactive			
N#Cc1cc(-c2ccnc(Nc3ccc(N4CCOCC4)cc3)n2)ccc1OC1CCOCC1	-18.8%	inactive	inactive			

From PubChem BioAssay (NCATS)
